Source: PubChem BioAssay
C2C12 statin: protects C2C12 myotubes from simvastatin toxicity | ATP luminescence, 48 h; scaled: DMSO 0, geranylgeraniol control 100 | rescue of ATP level, % at 7.49 µM | 0.78% of 330,000 active;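 active = mean ATP rescue above about 67%, or every replicate alone reaching that limit, limit read from the data, passing the limit was not always enough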;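 note: myotubes were challenged with 10 µM simvastatin during compound exposure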
PglD inh: PglD (C. jejuni) enzyme inhibition; AID 602405; 0.098% of 360,000 active; purified PglD enzyme, DTNB colorimetric CoA detection; inhibition, % at 12.5 µM; in the data active = inhibition above about 16%, passing the limit was not always enough
NSD2 inh: blocks human histone methyltransferase NSD2; O96028; NSD2 peptide methylation, AlphaScreen, 120 min; inhibition, % at 12.5 µM; 0.54% of 310,000 active; AID 743445; in the data active = inhibition above about 50%
miR-122 sensor: blocks miR-122 activity in Huh7 sensor cells; 0.3% of 340,000 active; activation (reporter increase), % at 12.5 µM; Huh7 miR-122 Renilla luciferase sensor, 48 h; neutral wells = 0, positive control = 100; AID 602342;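 active = mean replicate activation score at least 90 and every replicate individually at or above 90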;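 note: higher luciferase means less miR-122 activity so hits act as miR-122 inhibitors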
* hit, by the source's call; x = no result given; ! = not active in a repeat; [ ] = another dose, or the depositor's remark. Shown are actives, neighbours in structure and some others; about 1.2% of the full set was active somewhere.

SMILES	C2C12 statin	PglD inh	NSD2 inh	miR-122 sensor
C=CCn1cc(-c2ccccc2)cc(C#N)c1=O	141*	-1	0	-4
COc1ccc(CN(C)C[C@@H]2Oc3ccc(NC(=O)CCCN(C)C)cc3C(=O)N([C@H](C)CO)C[C@H]2C)cc1	-4	1	x	3[16.7 µM]
O=c1oc(-c2ccco2)nc2c1cnn2-c1ccccc1	-5	1	-3	-4
O=C1c2ccccc2C(=O)c2cc(N3CCCCC3)ccc21	-34	7	8	x
CC(=O)N1c2ccc(S(=O)(=O)NCCC(=O)NCc3ccc(F)cc3)cc2CC1C (configuration not stated)	87*	-2	x	1
O=C(O)CSc1nc2sc3c(c2c(=O)n1Cc1ccccc1)CCCCC3	0	-3	0	15
Cc1sc2nc3ccc(N4CCCCC4)nn3c(=O)c2c1C	113*	4	-1	-17
C[C@@H]1CN([C@@H](C)CO)C(=O)c2cccc(NS(=O)(=O)c3cccs3)c2O[C@@H]1CN(C)C(=O)Nc1ccc(C(F)(F)F)cc1	96*	-6	x	8[16.7 µM]
CCCc1cc2c(cc1NC(=O)c1ccc(C)cc1)OCO2	91*	x	0	10
O=C(O)c1ccc2c(c1)C1C=CCC1C(c1ccncc1)N2 (configuration not stated)	-8	4	20	-6
CC1CCCCN1C(=O)c1ccc(C(=O)N2CCCCC2C)cc1 (configuration not stated)	-1	6	-3	0
Cc1cc(NC(=O)CSc2nc3ccsc3c(=O)n2Cc2ccccn2)n[nH]1	93*	1	1	-9
C[C@H]1CCCCO[C@@H](CN(C)Cc2ccccc2)[C@@H](C)CN([C@@H](C)CO)C(=O)c2cc(NC(=O)c3ccncc3)ccc2O1	x	-2	x	-2[16.7 µM]
CC1=CC(=O)c2ccccc2C1=O	2	-4	x	-5
CC=Cc1ccc2n(c1=O)C[C@H]1[C@H](CO)[C@@H](C(=O)NCc3ccccc3)[C@@H]2N1S(C)(=O)=O (mixture of isomers)	-10	0	x	-1[16.7 µM]
COc1ccc(OC)c(S(=O)(=O)N2CCC(C(=O)Nc3cccc(C)c3)CC2)c1	x	x	-1	x
C[C@@H](O)C#Cc1ccc2c(c1)O[C@H](CN(C)C(=O)C1CCCCC1)[C@@H](C)CN([C@@H](C)CO)S2(=O)=O	-1	4	x	14[16.7 µM]
O=C(CCCN1C(=O)/C(=C\c2ccco2)SC1=S)Nc1ccc2ccccc2c1	x	x	1	x
CCC(=O)N(C)C[C@@H]1Oc2ncc(-c3ccc(C)cc3)cc2C(=O)N([C@H](C)CO)C[C@H]1C	-6	-2	x	3[16.7 µM]
Cc1noc(C)c1NC(=O)Nc1cccc2c1O[C@@H](CN(C)S(=O)(=O)c1ccc(F)cc1)[C@H](C)CN([C@H](C)CO)C2=O	-3	-1	x	6[16.7 µM]
Cc1noc(C)c1NC(=O)Nc1cccc2c1O[C@H](CN(C)S(=O)(=O)c1ccc(Cl)cc1)[C@@H](C)CN([C@H](C)CO)C2=O	-39	4	x	-2[16.7 µM]
COc1ccc(CN(C)C[C@@H]2Oc3ccc(NS(=O)(=O)c4ccc(Cl)cc4)cc3CC(=O)N([C@H](C)CO)C[C@H]2C)cc1	95*	-2	x	1[16.7 µM]
CO[C@H](CN(C)S(=O)(=O)c1ccc(C)cc1)[C@@H](C)CN(Cc1ccccc1Cl)[C@H](C)CO	-17	1	x	x
CC(=O)N(C)c1ccc(C(O)(C(F)(F)F)C(F)(F)F)cc1	x	x	-1	5
Cn1cnc(S(=O)(=O)N2C[C@H](O)COC[C@H]3O[C@@H](CC(=O)NCc4cc(F)cc(F)c4)CC[C@@H]32)c1	-3	5	x	14[16.7 µM]
SMILES	C2C12 statin	PglD inh	NSD2 inh	miR-122 sensor
C=CCOc1c(Br)cc(CNn2nnnc2N)cc1OC	111*	-9	0	-7
Cc1cccc2sc(NC(=O)CN(C)S(=O)(=O)c3ccc(Br)s3)nc12	100*	0	-1	-1
O=C(CN(Cc1cccs1)S(=O)(=O)c1ccc(S(=O)(=O)NC2CCCCC2)cc1)Nc1ccccc1	x	4	-1	132*
CCC(=O)N(C)C[C@@H]1Oc2ncc(C#Cc3ccccc3)cc2C(=O)N([C@@H](C)CO)C[C@@H]1C	-9	-1	x	-4[16.7 µM]
CNC(=O)C[C@@H]1CC[C@H]2[C@H](COc3ccc(NC(=O)c4cnccn4)cc3C(=O)N2C)O1	3	0	x	8[16.7 µM]
O=C(O)CC(NC(=O)OCc1ccccc1)c1ccccc1 (configuration not stated)	93*	1	-6	1
CSc1cc(-c2ccc(Cl)cc2)c(C(=O)NC(C)C)s1	130*	-6	0	1
C/C(NC(=O)c1cccc(F)c1)=C1/C(=O)C[C@@H]2[C@H]1C2(C)C	128*	x	-6	1
N#Cc1c(NC(=O)c2ccccc2Cl)n(Cc2ccccc2)c2nc3ccccc3nc12	x	x	98*	x
Cc1sc2nc(CN(C(=O)c3cccs3)C3CCCC3)[nH]c(=O)c2c1C	148*	1	-1	11
CCC(=O)Nc1ccc2c(c1)C(=O)N(C)[C@@H]1CC[C@@H](CC(=O)NCc3ccc(OC)cc3)O[C@@H]1CO2	-7	-2	x	3[16.7 µM]
CCN1CCN(C2=C(NS(=O)(=O)c3ccccc3)C(=O)c3ccccc3C2=O)CC1	18	-1	57*	x
C[C@H]1CN([C@@H](C)CO)C(=O)c2cc(C#Cc3ccccc3F)cnc2O[C@H]1CN(C)C(=O)C1CC1	-12	-3	x	-7[16.7 µM]
Cc1nn(C)c(C)c1NC(=O)c1ccnn1C	-4	-6	x	3
Cc1ccc(-c2nn(-c3ccccc3)cc2CO)cc1	-4	-1	-3	-7
CCC(=O)Nc1c(C#N)c2nc3ccccc3nc2n1-c1ccccc1C	192*	2	16	-2
COc1ccc(-n2c(SCC(=O)N3CCCCC3)nc(O)cc2=O)cc1	120*	-3	-3	-3
Cc1noc(C)c1NC(=O)Nc1cccc2c1O[C@H](CN(C)Cc1ccc(-c3ccccc3)cc1)[C@@H](C)CN([C@@H](C)CO)C2=O	98*	-1	x	-8[16.7 µM]
C[C@H](CO)N1C[C@H](C)[C@H](CN(C)C(=O)Nc2ccccc2)Oc2ncc(-c3cc4ccccc4o3)cc2C1=O	92*	-4	x	-7[16.7 µM]
CCOC(=O)N1CCN(C(=O)c2ccc3c(=O)n(CCC4=CCCCC4)c(=S)[nH]c3c2)CC1	94*	-1	2	-6
C[C@H]1CN([C@@H](C)CO)C(=O)Cc2cc(NS(=O)(=O)c3ccccc3)ccc2O[C@@H]1CN(C)Cc1ccc(Cl)c(Cl)c1	103*	15	x	17[16.7 µM]
O=C1C(Cl)=C(Nc2ccc3cn[nH]c3c2)C(=O)c2ccccc21	-315	3	x	-27
